A short description of assay [1]: AP1 Signaling Pathway (AID 357; active = well fitted curve in either direction with a large enough effect, not every such curve was filed as active; note: % is set by controls: 0 for no effect and ±100 for the full control effect). Conditions: ME-180 AP-1-bla reporter, EGF-induced, beta-lactamase ratio, 5 h. The method, boiled down:
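ME-180 cells with beta-lactamase reporter under AP-1 response element, stimulated with EC50 EGF; compounds tested in titration series, 5 h at 37 °C. CCF4 substrate added 2.5 h at room temperature; 460/530 nm emission ratio gave %activity and AC50.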

Assay [2] deals with Cytochrome P450 1A2 (Homo sapiens) (UniProt P05177). As to the kind of experiment: p450-cyp1a2 (AID 410; calls by dose curve; note: potency is the fitted concentration of half-maximal effect). The note with it: recombinant CYP1A2, luciferin-ME demethylation, luminescence; series mostly up to 57 µM. The method, boiled down:
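Luminescent readout of luciferin formed from Luciferin-ME by human CYP1A2; data normalized against complete inhibition by 57 uM furafylline. Enzyme 20nM, substrate 100uM at Km, 100mM KPO4 buffer, 60 min reaction at room temperature.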

Assay [3] is described as follows: NFAT Signaling Pathway (AID 444; active = well fitted curve in either direction with a large enough effect, not every such curve was filed as active;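 note: carbachol stimulus at about its EC50 of 1 µM final; % is set by controls: 0 for no effect and ±100 for the full control effect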). Conditions: Jurkat NFAT-bla M1, carbachol, beta-lactamase ratio, 5 h. The procedure, abridged:
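Jurkat cells carrying an NFAT-driven β-lactamase reporter and co-transfected muscarinic M1 receptor were treated with compound plus carbachol (1 uM final, an EC50 level) for 5 h at 37 °C. CCF4 loading followed for 1 h at RT; 460/530 nm ratio gave %activity.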

A short description of assay [4]: Stat Signaling Pathway (AID 446; active = well fitted curve in either direction with a large enough effect, not every such curve was filed as active;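 note: ME-180 cervical cancer cells given 40 pM IL-6 alongside compound; SIE-controlled beta-lactamase reporter measured as 460/530 nm FRET emission ratio; % is set by controls: 0 for no effect and ±100 for the full control effect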). Conditions: ME-180 (cervical carcinoma) SIE beta-lactamase reporter, IL-6 stimulated, 5 h. The method, boiled down:
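ME-180 SIE-bla cells; overnight plating; cpd + IL-6 40 pM, 5 h, 37 C; LiveBLAzer 2.5 h RT; 460/530 nm emission ratio. Normalized to 300 pM IL-6 and 125 nM JAK inhibitor controls.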

The target of assay [5] is Mitogen-activated protein kinase 10 (Mus musculus) (UniProt Q61831). As to the kind of experiment: JNK3 AlphaScreen Assay (AID 530; active = well fitted curve in either direction with a large enough effect, not every such curve was filed as active;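 note: kinase came from lysate of stimulated human HepG2 cells; signal reports phosphorylation of biotinylated GST-cJun 1-79 at Ser73 with 10 µM ATP; % is set by controls: 0 for no effect and ±100 for the full control effect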). The note with it: JNK3 lysate, c-Jun phosphorylation; series mostly up to 57.1 µM. The method, boiled down:
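Inhibitors reduce antibody binding to phosphorylated biotin-cJun, lowering AlphaScreen luminescence. Lysates from HepG2 cells pre-activated by IL-1beta plus TNF-alpha supplied JNK3; compounds were titrated.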
In general terms: Bead proximity is the source of the signal in Alpha formats.

Assay [6] concerns the target 3',5'-cyclic-AMP phosphodiesterase 4B (Homo sapiens) (UniProt Q07343). As to the kind of experiment: qHTS Assay for Inhibitors of PDE-IV (AID 607; active = well fitted activation curve with a large enough effect in the main read-out, with a control signal flat, not every such curve was filed as active; note: % of control where 0% means no effect). Conditions: HEK293 ACTOne CNG channel cells, membrane potential fluorescence; series mostly up to 22.9 µM. The procedure, abridged:
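ACTOne HEK293 cells carry a modified cAMP-gated CNG channel and express endogenous PDE4; plated 1000 cells/well, compounds up to 22.9 uM final. Membrane-potential dye fluorescence (ex 535/em 590) was read; parental cells received 10 uM forskolin + 100 uM RO 20-1724.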

In assay [7] the target is Guanine nucleotide-binding protein G(i) subunit alpha-1 (Homo sapiens) (UniProt P63096). As to the kind of experiment: qHTS Assay for Inhibitors of RGS12 GoLoco Motif Activity (Green Fluorophore) (AID 879).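 Note: 0% = labeled peptide with Gαi1 and full inhibition = labeled peptide alone without protein; negative values mean loss of peptide binding seen as reduced polarization.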 Conditions: Galphai1/FITC-RGS12 GoLoco peptide, fluorescence polarization; series mostly up to 57.1 µM. The procedure, abridged: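 Fluorescence polarization assay: 50 nM Gαi1 with 10 nM FITC-labeled RGS12 GoLoco peptide in 10 mM Tris pH 7.5, 150 mM NaCl, 0.1 mM GDP, 0.05% NP40, 10 min at room temperature with compound.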
Guanine nucleotide-binding protein G(i) subunit alpha-1 (Homo sapiens), sequence (P63096 whole entry, looked up): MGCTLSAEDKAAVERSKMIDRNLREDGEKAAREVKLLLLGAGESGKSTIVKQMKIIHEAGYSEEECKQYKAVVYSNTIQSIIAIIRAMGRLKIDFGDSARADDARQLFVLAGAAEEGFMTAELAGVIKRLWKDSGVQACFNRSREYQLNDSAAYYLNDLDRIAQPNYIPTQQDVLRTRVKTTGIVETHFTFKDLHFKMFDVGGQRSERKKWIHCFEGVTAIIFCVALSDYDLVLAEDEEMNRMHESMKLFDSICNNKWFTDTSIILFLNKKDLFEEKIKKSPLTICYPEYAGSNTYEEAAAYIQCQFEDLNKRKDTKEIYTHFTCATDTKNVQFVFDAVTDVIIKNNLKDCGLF

Assay [8] can be described thus: qHTS Assay for Identification of Small Molecule Agonists for Thrombopoietin (TPO) Signaling Pathway (AID 917). Note: % is set by controls: 0 for no effect and ±100 for the full control effect. Conditions: TPO signaling pathway reporter cells, agonist qHTS, stimulated with TPO at its EC50; series mostly up to 38.5 µM. The method, boiled down:
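IL-3-dependent murine pro-B Ba/F3 cells, stably transfected with human TPO receptor and GpIIb-promoter luciferase, are incubated 24 hrs at 37 C with test compound and 26 pM TPO; luciferase signal is read after 10 min at room temperature.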

In assay [9] the target is Muscarinic acetylcholine receptor M1 (Rattus norvegicus) (UniProt P08482). As to the kind of experiment: qHTS Assay for Antagonists of Acetylcholine Muscarinic M1 Receptor: Measurement of IP-One Response (AID 944). Note: nearly all actives have a fitted effect of over 75% in size. Conditions: CHO-M1 cells, IP-One HTRF, antagonist mode; series mostly up to 46.1 µM. The procedure, abridged: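 M1-CHO (rat), 2000 cells/well, overnight recovery; cpd 10 min; carbachol EC80 (200 nM), 30 min, HEPES buffer + 50 mM LiCl pH 7.4; IP-One HTRF, Ex 337, Em 620/665 nm.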
Muscarinic acetylcholine receptor M1 (Rattus norvegicus), sequence (P08482 whole entry, looked up): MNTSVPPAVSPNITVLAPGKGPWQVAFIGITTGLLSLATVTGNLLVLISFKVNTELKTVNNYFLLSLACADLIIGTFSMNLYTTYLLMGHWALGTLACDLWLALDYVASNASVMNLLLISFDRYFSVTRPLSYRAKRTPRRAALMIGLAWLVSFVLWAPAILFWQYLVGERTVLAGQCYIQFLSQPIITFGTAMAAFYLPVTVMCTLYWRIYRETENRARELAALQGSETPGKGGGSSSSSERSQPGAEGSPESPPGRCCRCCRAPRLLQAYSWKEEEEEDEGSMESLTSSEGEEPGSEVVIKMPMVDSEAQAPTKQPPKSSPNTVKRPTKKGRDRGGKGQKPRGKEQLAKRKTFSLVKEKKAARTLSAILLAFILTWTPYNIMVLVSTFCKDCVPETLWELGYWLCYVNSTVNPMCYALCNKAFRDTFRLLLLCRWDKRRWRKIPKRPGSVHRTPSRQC
Background: Quantitative high-throughput screening tests each substance at several concentrations.

The target in assay [10] is Pyruvate kinase (Leishmania mexicana) (UniProt Q27686). As to the kind of experiment: qHTS Validation Assay for Inhibitors of Leishmania Mexicana Pyruvate Kinase (AID 945).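 Note: 0% = DMSO only neutral control wells.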 The note with it: purified L. mexicana pyruvate kinase, enzyme activity, E451W mutant enzyme; series mostly up to 57.5 µM. The method, boiled down:
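Read-out: luminescence from PKLight stop/detection reagent, data normalized to DMSO. Reaction: 0.2 nM E451W LmPYK, 0.5 mM PEP, 0.1 mM ADP, pH 7.2, 1 h room temperature.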

Assay [11] has as its target Alpha-galactosidase A (Homo sapiens) (UniProt P06280). As to the kind of experiment: Counterscreen for Glucocerebrosidase Inhibitors: qHTS Assay for Human alpha-Galactosidase at pH 4.5 (AID 992). Note: 0% is about no effect. Conditions: purified enzyme, fluorogenic substrate; series mostly up to 76.9 µM. The method, boiled down: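 Enzyme at 2 nM final was combined with compound (0.7 nM to 77 uM) and 80 uM 4-methylumbelliferyl alpha-D-galactopyranoside in 50 mM citric acid, 0.005% Tween-20, pH 4.5. After 20 min at room temperature, fluorescence was read (Ex 365/Em 440 nm); AC50 came from Hill fits.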
A general note: Counterscreens check selectivity or assay interference.

Assay [12] deals with alpha-glucosidase (Oryza sativa, rice) (UniProt Q653V4). As to the kind of experiment: Counterscreen for Glucocerebrosidase Inhibitors: qHTS Assay for Rice alpha-Glucosidase at pH 5.0 (AID 997).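 Note: 0% = full activity with enzyme and -100% = basal without enzyme.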 Conditions: rice alpha-glucosidase enzyme activity; series mostly up to 76.9 µM. The method, boiled down:
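Rice alpha-glucosidase (4 nM final) with 400 uM 4-methylumbelliferyl-alpha-D-glucopyranoside in citrate buffer pH 5.0, 20 min at room temperature, stopped at pH 10; fluorescence 365/440 nm, compounds 0.7 nM–77 uM, AC50 from Hill fits.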

The target in assay [13] is Ubiquitin carboxyl-terminal hydrolase 1 (Homo sapiens) (UniProt O94782). As to the kind of experiment: Inhibitors of USP1/UAF1: Pilot qHTS (AID 504865).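 Note: rhodamine fluorescence freed from ubiquitin-rhodamine substrate followed over time; top concentration of the series differs between compounds; % is set by controls: 0 for no effect and ±100 for the full control effect; nearly all actives have a fitted effect of over 35% in size.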 Conditions: purified USP1/UAF1, Ub-rhodamine cleavage fluorescence; series mostly up to 114 µM. The method, boiled down: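 Enzyme-free wells gave the negative control, while test wells held 1nM USP1/UAF1 preincubated with compound for 15 min at room temperature. Ub-Rho at 150nM final started the reaction, and fluorescence at 480/540 nm was recorded kinetically.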
Ubiquitin carboxyl-terminal hydrolase 1 (Homo sapiens), sequence (O94782 whole entry, looked up): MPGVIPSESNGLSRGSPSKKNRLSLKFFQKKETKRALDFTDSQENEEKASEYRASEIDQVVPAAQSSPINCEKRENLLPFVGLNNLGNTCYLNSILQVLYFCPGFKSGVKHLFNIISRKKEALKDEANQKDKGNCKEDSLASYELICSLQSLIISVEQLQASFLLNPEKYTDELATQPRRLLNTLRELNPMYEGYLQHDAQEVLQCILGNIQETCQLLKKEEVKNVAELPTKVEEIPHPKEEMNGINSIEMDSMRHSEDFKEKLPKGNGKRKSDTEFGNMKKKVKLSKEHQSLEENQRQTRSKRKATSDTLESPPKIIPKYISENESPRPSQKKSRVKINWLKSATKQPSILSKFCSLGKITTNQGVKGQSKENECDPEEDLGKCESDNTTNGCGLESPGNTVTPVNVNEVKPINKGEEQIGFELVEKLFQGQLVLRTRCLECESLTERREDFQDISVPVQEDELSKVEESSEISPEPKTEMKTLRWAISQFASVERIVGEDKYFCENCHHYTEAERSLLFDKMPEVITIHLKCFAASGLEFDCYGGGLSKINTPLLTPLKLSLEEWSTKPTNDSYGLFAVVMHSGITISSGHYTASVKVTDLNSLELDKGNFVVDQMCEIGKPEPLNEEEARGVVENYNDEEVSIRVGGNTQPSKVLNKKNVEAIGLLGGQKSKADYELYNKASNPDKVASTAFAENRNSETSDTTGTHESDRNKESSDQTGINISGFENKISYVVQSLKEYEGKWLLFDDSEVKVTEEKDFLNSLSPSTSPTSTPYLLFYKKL

The target in assay [14] is DNA dC->dU-editing enzyme APOBEC-3G (Homo sapiens) (UniProt Q9HC16). As to the kind of experiment: qHTS for inhibitors of Vif-A3G interactions: Validation (AID 588379). Note: 0% is about no effect. The note with it: Vif-A3G protein interaction assay; series mostly up to 46.1 µM. The procedure, abridged: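 HeLa cells stably expressing Vif and A3G-eYFP, 700 cells/well, incubated overnight at 37 deg C, then exposed to compound overnight at 37 deg C. Inhibition of Vif-mediated degradation read as increased yellow fluorescence (Ex 488/Em 500-530) by laser-scanning cytometry.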
DNA dC->dU-editing enzyme APOBEC-3G (Homo sapiens), sequence (Q9HC16 whole entry, looked up): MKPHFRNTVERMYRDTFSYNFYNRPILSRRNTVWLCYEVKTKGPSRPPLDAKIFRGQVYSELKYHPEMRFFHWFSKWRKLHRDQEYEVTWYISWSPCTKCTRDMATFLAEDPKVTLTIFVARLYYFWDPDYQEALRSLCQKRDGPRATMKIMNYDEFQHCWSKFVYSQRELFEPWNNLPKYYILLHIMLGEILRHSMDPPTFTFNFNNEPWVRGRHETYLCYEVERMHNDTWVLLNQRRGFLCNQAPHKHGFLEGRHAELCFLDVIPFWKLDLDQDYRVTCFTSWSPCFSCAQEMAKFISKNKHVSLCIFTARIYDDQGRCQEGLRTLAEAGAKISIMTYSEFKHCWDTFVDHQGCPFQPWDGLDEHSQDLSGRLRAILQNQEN

Assay [15] has as its system Zika virus NS2B-NS3 protease. As to the kind of experiment: Primary screen GU AMC qHTS for Zika virus inhibitors (AID 1347154).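 Note: 0% = no-inhibitor control and -100% = no-enzyme control; nearly all actives have a fitted effect of over 70% in size.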 The note with it: Zika NS2B-NS3 unlinked protease, AMC fluorogenic substrate; series mostly up to 54.1 µM. The procedure, abridged:
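Unlinked Zika NS2B hydrophilic domain/NS3 protease domain noncovalent complex (25 nM final) in 10 mM Tris-HCl pH 8.0, 0.01% Tween 20, with AMC peptide substrate. Fluorescence (ex 340, em 450 nm) change over 15 min, room temperature; percent inhibition fitted to 4-parameter Hill equation.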

Assay [16] can be described thus: Primary qHTS for small molecule stabilizers of the endoplasmic reticulum resident proteome: Secreted ER Calcium Modulated Protein (SERCaMP) assay (AID 1508630). Note: % is set by controls: 0 for no effect and ±100 for the full control effect. Conditions: SH-SY5Y GLuc-SERCaMP (Gaussia luciferase released on ER calcium loss) secretion, thapsigargin, luminescence; series mostly up to 38.4 µM. The method, boiled down: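 GLuc-SERCaMP-expressing SH-SY5Y cells, pretreated 16 h with compound, are challenged with thapsigargin to empty ER calcium stores; after 4 h, coelenterazine is added directly to the medium and luminescence is imaged.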

Assay [17] concerns the target Glucocorticoid receptor (Homo sapiens) (UniProt P04150). As to the kind of experiment: GR-GFP Redistribution (AID 450;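 active = compounds whose dose series gives a full or clear partial fitted curve of increased nuclear translocation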; note: potency is the fitted concentration of half-maximal effect). The note with it: U2OS GR-GFP nuclear translocation, laser cytometry, 2 h.
For assay [18] the target is unchanged. As to the kind of experiment: GR-EFC Redistribution (AID 451; calls by dose curve; note: potency is the fitted concentration of half-maximal effect). Conditions: CHO-K1 GR-EFC translocation, beta-gal luminescence, 2 h. The method, boiled down:
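CHO-K1 cells stably expressing nuclear-localized β-gal enzyme acceptor and GR fused C-terminally to the enzyme donor fragment; ligand-driven nuclear translocation restores β-gal by complementation. Compounds titrated up to 46 uM final, 2 h at 37 °C; luminescence read.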

Experimental findings from PubChem BioAssay (NCATS) are described below.

Several values for one entry are separate records, joined by “and”; a condition that tells them apart may be missing. Equal entries are not always repeated. A number with no mark means an inactive call. Records with an inconclusive call do not appear. Activity calls are given as the source filed them. Unless noted, calls come from the whole dose curve; as a rule, active = well fitted curve in the direction sought with a large enough effect; inconclusive = small, poorly fitted or top-dose-only effect, or another doubt; inactive = no such curve, though single readings can be large; an effect the other way counts as inactive or inconclusive.

Cytochrome P450 1A2 (Homo sapiens), sequence (P05177 whole entry, looked up): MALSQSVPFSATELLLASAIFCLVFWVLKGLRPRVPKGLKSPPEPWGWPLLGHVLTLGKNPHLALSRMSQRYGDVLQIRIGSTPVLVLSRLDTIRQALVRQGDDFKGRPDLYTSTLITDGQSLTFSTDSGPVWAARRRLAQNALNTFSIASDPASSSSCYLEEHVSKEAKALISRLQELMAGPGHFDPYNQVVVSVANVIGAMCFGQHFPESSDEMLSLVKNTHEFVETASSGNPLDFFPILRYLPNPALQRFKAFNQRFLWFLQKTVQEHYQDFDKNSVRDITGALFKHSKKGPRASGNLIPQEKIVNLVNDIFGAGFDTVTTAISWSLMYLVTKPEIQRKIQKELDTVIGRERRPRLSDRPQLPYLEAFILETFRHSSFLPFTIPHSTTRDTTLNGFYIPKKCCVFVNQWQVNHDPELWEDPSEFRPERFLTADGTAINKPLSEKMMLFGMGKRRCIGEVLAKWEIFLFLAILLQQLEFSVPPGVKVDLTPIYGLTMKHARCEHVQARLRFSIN
3',5'-cyclic-AMP phosphodiesterase 4B (Homo sapiens), sequence (Q07343 whole entry, looked up): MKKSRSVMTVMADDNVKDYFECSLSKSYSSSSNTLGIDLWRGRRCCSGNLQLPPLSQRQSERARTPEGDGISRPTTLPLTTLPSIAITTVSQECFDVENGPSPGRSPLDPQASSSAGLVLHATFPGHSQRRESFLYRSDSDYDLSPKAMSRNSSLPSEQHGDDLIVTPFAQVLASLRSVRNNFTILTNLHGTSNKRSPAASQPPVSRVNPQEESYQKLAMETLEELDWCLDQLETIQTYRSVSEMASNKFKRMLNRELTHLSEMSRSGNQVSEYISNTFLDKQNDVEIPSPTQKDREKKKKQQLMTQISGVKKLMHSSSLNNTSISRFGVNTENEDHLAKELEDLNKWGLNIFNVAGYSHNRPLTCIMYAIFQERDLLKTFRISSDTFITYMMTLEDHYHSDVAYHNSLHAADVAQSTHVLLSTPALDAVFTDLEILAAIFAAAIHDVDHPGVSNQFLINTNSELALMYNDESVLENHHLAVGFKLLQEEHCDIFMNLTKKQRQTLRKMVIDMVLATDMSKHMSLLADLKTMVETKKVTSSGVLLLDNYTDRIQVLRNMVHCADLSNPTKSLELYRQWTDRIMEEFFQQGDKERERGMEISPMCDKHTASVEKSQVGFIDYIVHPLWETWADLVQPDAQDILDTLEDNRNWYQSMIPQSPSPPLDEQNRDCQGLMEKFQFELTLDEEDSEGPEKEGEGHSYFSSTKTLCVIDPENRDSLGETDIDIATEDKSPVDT
Glucocorticoid receptor (Homo sapiens), sequence (P04150 whole entry, looked up): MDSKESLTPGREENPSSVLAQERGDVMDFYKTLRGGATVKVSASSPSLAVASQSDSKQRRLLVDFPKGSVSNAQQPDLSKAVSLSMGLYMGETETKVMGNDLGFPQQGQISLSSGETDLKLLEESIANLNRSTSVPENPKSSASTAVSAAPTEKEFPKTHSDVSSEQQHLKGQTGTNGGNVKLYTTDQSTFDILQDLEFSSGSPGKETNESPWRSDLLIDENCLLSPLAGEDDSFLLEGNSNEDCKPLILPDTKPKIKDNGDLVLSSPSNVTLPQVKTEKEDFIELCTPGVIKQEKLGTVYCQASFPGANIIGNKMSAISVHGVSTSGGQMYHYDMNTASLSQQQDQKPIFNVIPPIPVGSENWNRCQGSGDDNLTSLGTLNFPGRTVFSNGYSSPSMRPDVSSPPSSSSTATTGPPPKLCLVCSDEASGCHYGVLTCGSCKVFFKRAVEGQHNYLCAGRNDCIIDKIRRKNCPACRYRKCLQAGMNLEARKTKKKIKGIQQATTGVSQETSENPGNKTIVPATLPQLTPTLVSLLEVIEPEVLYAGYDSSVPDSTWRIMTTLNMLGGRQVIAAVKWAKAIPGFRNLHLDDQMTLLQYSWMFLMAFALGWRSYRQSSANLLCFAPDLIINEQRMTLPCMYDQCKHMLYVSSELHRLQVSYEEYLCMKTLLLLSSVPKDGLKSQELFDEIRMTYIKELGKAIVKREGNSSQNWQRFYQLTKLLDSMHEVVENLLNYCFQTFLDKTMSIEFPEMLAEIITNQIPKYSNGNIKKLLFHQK
Alpha-galactosidase A (Homo sapiens), sequence (P06280 whole entry, looked up): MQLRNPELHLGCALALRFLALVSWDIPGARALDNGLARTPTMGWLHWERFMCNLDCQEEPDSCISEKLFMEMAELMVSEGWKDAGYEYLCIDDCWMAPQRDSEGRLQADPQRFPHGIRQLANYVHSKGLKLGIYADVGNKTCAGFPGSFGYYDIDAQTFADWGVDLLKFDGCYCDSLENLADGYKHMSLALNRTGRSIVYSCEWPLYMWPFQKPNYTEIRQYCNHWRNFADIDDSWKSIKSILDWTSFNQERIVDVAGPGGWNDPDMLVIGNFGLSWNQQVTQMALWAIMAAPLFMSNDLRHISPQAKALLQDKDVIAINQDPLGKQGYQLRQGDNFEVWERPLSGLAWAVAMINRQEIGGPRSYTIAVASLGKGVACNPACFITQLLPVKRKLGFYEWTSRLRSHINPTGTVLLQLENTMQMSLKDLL
Pyruvate kinase (Leishmania mexicana), sequence (Q27686 2-499 E452W): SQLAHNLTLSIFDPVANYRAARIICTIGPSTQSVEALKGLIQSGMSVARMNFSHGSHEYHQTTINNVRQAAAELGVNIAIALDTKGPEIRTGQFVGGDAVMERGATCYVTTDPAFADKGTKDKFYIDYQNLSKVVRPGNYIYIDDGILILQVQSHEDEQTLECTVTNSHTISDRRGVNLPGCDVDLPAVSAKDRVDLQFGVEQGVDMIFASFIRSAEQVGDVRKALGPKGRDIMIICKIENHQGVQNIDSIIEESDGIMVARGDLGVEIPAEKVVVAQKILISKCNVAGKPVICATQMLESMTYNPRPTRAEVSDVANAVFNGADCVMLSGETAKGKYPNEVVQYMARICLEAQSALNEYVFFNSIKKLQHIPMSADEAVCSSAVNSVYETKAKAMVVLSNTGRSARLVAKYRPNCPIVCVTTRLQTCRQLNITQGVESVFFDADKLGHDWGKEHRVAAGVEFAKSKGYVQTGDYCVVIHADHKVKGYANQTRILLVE

As for `NC(N)=NN=Cc1c(Cl)cccc1Cl`, the activity change, negative = inhibition in assay [1] (at 17.2 µM (top of the series)) is -2.9%; in assay [1] (at 38 µM (top of the series)) it was 4.65%; in assay [3] (at 17.2 µM (top of the series)), -0.975%; in assay [3] (at 38 µM (top of the series)), -1.48%. In assay [2], the Potency is 7.94 µM (active) and 3.98 µM (active) and 2 µM (active). Further, the values for the activity, negative = inhibition in [4] (at 17.2 µM (top of the series)) and in [4] (at 38 µM (top of the series)) were 9.46% and -0.683%, respectively. In addition, the Potency entry in [5], in assay [6], in [8], in assay [9], in [10] and in assay [13] was “inactive” throughout. For the same molecule, the Potency result in assay [14], in [15] and in [16] was “inactive” in each case. The result in [7], in assay [11] and in assay [12] was inactive.

For `O[C@H](CCCN1CCN(c2ncc(F)cn2)CC1)c1ccc(F)cc1`, the Potency in assay [2] is 31.6 µM (active); in assay [17], more than 46 µM; in assay [18], more than 46 µM. Besides, the Potency entry in assay [5], in [6], in assay [13], in assay [14], in assay [15] and in [16] was “inactive” in each case.
